This is part of a sample that, as a whole, favours compounds with a hit. Of some 83,000 tested, about 20% had one in any assay.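 Testing used 96-well plates and a 48-hour single-concentration exposure. Example: -40 means 40% of the starting cells died.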 Calls of active or inactive are those of the source. Rule for the calls: active = growth percent below 10; inactive = the rest.
Key:
Test in all cases: NCI-60 one-dose screen, 48 h (100 = growth as untreated, 0 = no growth, -100 = all killed)
Details in all cases: 10 µM unless noted
[1] = tested on: SR leukemia
[2] = tested on: RPMI-8226 leukemia
[3] = tested on: OVCAR-8 ovarian
[4] = tested on: OVCAR-5 ovarian
[5] = tested on: OVCAR-4 ovarian
[6] = tested on: SK-OV-3 ovarian
[7] = tested on: IGROV1 ovarian
[8] = tested on: OVCAR-3 ovarian
[9] = tested on: HS 578T breast
[10] = tested on: NCI/ADR-RES ovarian
[11] = tested on: T-47D breast
[12] = tested on: BT-549 breast
[13] = tested on: MDA-MB-435 melanoma
[14] = tested on: SW-620 colon
[15] = tested on: MCF7 breast
[16] = tested on: HCT-116 colon
[17] = tested on: HCC-2998 colon
[18] = tested on: KM12 colon

Measured: growth

CCN(CC)/C([O-])=c1\cccc\c1=C1\N=C(c2ccccc2)N=C1[n+]1ccc(-c2ccccc2)cc1
inactive: [1] 102% | [2] 98.4% | [3] 97.6% | [4] 87.8% | [5] 99.5% | [6] 105% | [7] 54.7% | [8] 94% | [9] 109% | [10] 98.2% | [11] 90.5% | [12] 93.3% | [13] 96.8% | [14] 91.6% | [15] 93% | [16] 97% | [17] 93.3% | [18] 96.3%

O=C(NNc1ccccc1)C1CCCN1 (centres undefined)
inactive: [1] 105% | [2] 78.7% | [3] 86.7% | [4] 69.7% | [5] 64.5% | [6] 80.6% | [7] 75.1% | [8] 88.8% | [9] 93% | [10] 84.1% | [11] 55.6% | [12] 104% | [13] 37.1% | [14] 68.2% | [15] 76.4% | [16] 78.8% | [17] 82.2% | [18] 31.9%

COC(=O)c1nc(-c2ccc(C)cc2)oc1Sc1ccc(C)cc1
inactive: [1] 76.1% | [2] 81.4% | [3] 98.5% | [4] 97.8% | [5] 101% | [6] 92.1% | [7] 110% | [8] 108% | [9] 108% | [10] 108% | [11] 72.9% | [12] 101% | [13] 103% | [14] 103% | [15] 93.7% | [16] 99.4% | [17] 110% | [18] 98.6%

CC1=C2[C@@H](CC1)[C@]1(C)O[C@@](C(C)C)(C[C@H]1OC(=O)CO)[C@H]2OC(=O)C1CC1c1ccccc1 (some centres undefined)
active: [9] -2.94%
inactive: [1] 82% | [2] 88.8% | [3] 65.6% | [4] 78.2% | [5] 102% | [6] 108% | [7] 87.5% | [8] 96.5% | [10] 69% | [11] 41.5% | [12] 88.8% | [13] 96.7% | [14] 84.6% | [15] 75.1% | [16] 89% | [17] 82.9% | [18] 73.9%

N#Cc1c(N)nnn1Cc1cc(=O)oc2ccc(O)cc12
inactive: [1] 95.3% | [2] 94.1% | [3] 100% | [4] 106% | [5] 110% | [6] 112% | [7] 112% | [8] 113% | [9] 99% | [10] 111% | [11] 98% | [12] 111% | [13] 105% | [14] 104% | [15] 96.8% | [16] 89.3% | [17] 110% | [18] 107%

O=C(N=Nc1c(O)[nH]c2ccccc12)Nc1ccccc1Cl
inactive: [1] 77.1% | [2] 84.8% | [3] 97.5% | [4] 93.6% | [5] 71% | [6] 94.4% | [7] 65.3% | [8] 101% | [9] 89.4% | [10] 93% | [11] 42% | [12] 96.6% | [13] 84.5% | [14] 85.2% | [15] 19.8% | [16] 89.8% | [17] 78.2% | [18] 53.6%

Cc1ccc(-c2nc3nc(-c4ccc(F)cc4)nc(N4CCCNCC4)c3o2)cc1
active: [1] -37.3% | [2] -62.4% | [3] -74.8% | [4] -97.3% | [5] -89% | [6] -88.8% | [7] -88.3% | [8] -96% | [9] -75.9% | [10] -77.7% | [11] -63.8% | [12] -76.9% | [13] -95.7% | [14] -84.6% | [15] -72.4% | [16] -87.2% | [17] -89.3% | [18] -86.3%

COC1=CC(=O)C(OC)=C(O)C1=O
inactive: [1] 107% | [2] 110% | [3] 103% | [4] 95.2% | [5] 90.8% | [6] 91% | [7] 103% | [8] 105% | [9] 113% | [10] 101% | [11] 89% | [12] 98.9% | [13] 101% | [14] 93.2% | [15] 91.5% | [16] 98.7% | [17] 101% | [18] 102%

Cc1nc(-n2[nH]c(=O)ccc2=O)sc1N=Nc1ccccc1
inactive: [1] 105% | [2] 100% | [3] 103% | [4] 100% | [5] 104% | [6] 103% | [7] 95.5% | [8] 114% | [9] 95.5% | [10] 108% | [11] 94% | [12] 95.7% | [13] 102% | [14] 98.1% | [15] 94.2% | [16] 97.5% | [17] 115% | [18] 108%

Cn1cc(-c2nonc2-c2cn(C)c3ccc(Br)cc23)c2ccccc21
active: [8] 3.66% | [9] -1.89% | [13] -20.3%
inactive: [1] 11.1% | [2] 29.6% | [3] 36.8% | [4] 58.1% | [5] 55.5% | [6] 37.9% | [7] 45.6% | [10] 21% | [11] 23.6% | [12] 34% | [14] 14.7% | [15] 15.4% | [16] 17.1% | [17] 67.9% | [18] 23.3%

CC(=O)c1c(C)nc(SCC(=O)Nc2ccc(Cl)cc2)n1-c1ccc(Cl)cc1
inactive: [1] 90.6% | [2] 71.1% | [3] 89.3% | [4] 99.1% | [5] 102% | [6] 85.9% | [7] 97.9% | [8] 99.4% | [9] 79.4% | [10] 89.2% | [11] 72.1% | [12] 92.1% | [13] 89.6% | [14] 87.6% | [15] 82.9% | [16] 67.7% | [17] 102% | [18] 98.5%

O=C(Oc1ccc(CO[N+](=O)[O-])cc1)c1ccccc1
active: [1] -45.7% | [2] -53.1% | [3] -83.7% | [4] -81.2% | [5] -77.1% | [6] -90.4% | [7] -80.2% | [8] -97% | [9] -25.1% | [10] -82% | [11] -37.4% | [12] -97% | [13] -94% | [14] -56.8% | [15] -54.4% | [16] -86.2% | [17] -81.9% | [18] -78.9%

O=C1/C(=C/c2ccc(F)c(F)c2)CN(C(=O)C(Cl)Cl)C/C1=C\c1ccc(F)c(F)c1
active: [1] -21.2% | [2] -31.4% | [3] -95.4% | [4] -72.6% | [5] -67.1% | [6] -35% | [7] -84.5% | [8] -97% | [9] -38.5% | [10] -18% | [11] -46.2% | [12] -98% | [13] -94.8% | [14] -67.6% | [15] -55.2% | [16] -98.9% | [17] -83.4% | [18] -89.2%

CCOC(=O)c1cnn(-c2ccc(S(N)(=O)=O)cc2)c1N
inactive: [1] 95.5% | [2] 94.1% | [3] 102% | [4] 89.2% | [5] 103% | [6] 104% | [7] 97.9% | [8] 134% | [9] 110% | [10] 96.1% | [11] 103% | [12] 96% | [13] 109% | [14] 110% | [15] 95.2% | [16] 94.4% | [17] 115% | [18] 122%

O=C(Nc1ccc(F)cc1)c1cc2cc(Nc3nc(-c4ccccc4)nc4ccccc34)ccc2oc1=O
inactive: [1] 86.6% | [2] 97.9% | [3] 100% | [4] 106% | [5] 111% | [6] 98.2% | [7] 101% | [8] 105% | [9] 103% | [10] 95.5% | [11] 95.7% | [12] 100% | [13] 108% | [14] 107% | [15] 97.9% | [16] 96.3% | [17] 113% | [18] 102%

O=C(CN1C(=O)S/C(=C\C(Cl)=C\c2ccccc2)C1=O)NC1C=CS(=O)(=O)C1 (centres undefined)
active: [1] 6.39% | [2] 0.667% | [3] 4.68% | [7] -16.1% | [8] -12.6% | [11] 4.56% | [12] 2.33% | [13] -31.4% | [14] -36.4% | [16] -62.3%
inactive: [4] 44.2% | [5] 39.4% | [6] 98.8% | [9] 51.7% | [10] 24.7% | [15] 11.1% | [17] 65.6% | [18] 16.4%

CN(C)C1CCN(C(=O)c2ccc(NC(=O)Nc3ccc(-c4nc(N5CCOCC5)c5cccn5n4)cc3)cc2)CC1
active: [1] 8.47% | [2] -20.8% | [3] -0.587% | [4] -0.314% | [5] -26.9% | [6] -30.8% | [7] -26.4% | [8] -12% | [9] -32.6% | [11] -36% | [12] -7.28% | [13] 1.97% | [14] 9.03% | [15] -4.03% | [16] 5.84% | [17] 3.23% | [18] 5.54%
inactive: [10] 85.1%

Cc1c(CC(=O)OCCO)cc(-c2ccc(Cl)cc2)n1-c1ccccc1
inactive: [1] 91.2% | [2] 72.1% | [3] 92.4% | [4] 99.6% | [5] 68.9% | [6] 110% | [7] 104% | [8] 108% | [9] 106% | [10] 99.5% | [11] 72.3% | [12] 109% | [13] 98.7% | [14] 104% | [15] 93% | [16] 102% | [17] 118% | [18] 99.1%

Cc1c(O)c(O)cc2c3c(oc12)CC(c1ccc2c(c1)OCO2)CC3=O (centres undefined)
inactive: [1] 75.6% | [2] 87.5% | [3] 94.8% | [4] 113% | [5] 89.4% | [6] 85.4% | [7] 38.6% | [8] 86.4% | [9] 92.2% | [10] 90.3% | [11] 67.4% | [12] 74.6% | [13] 105% | [14] 81.7% | [15] 73.6% | [16] 90.2% | [17] 101% | [18] 90.9%

O=C1/C(=C/c2ccccc2)CN(C(=O)C(Cl)Cl)C/C1=C\c1ccccc1
inactive: [3] 10.7% | [4] 31.7% | [5] 29.7% | [6] 90.2% | [10] 13.5% | [11] 17.2%
active: [1] -4.98% | [2] -25.6% | [7] -25.1% | [8] -52.7% | [9] 4.17% | [12] -5.59% | [13] -50.2% | [14] -49% | [15] -39% | [16] -70.7% | [17] -59.6% | [18] -61.8%

COc1cc(CO)cc2cc3ccccc3nc12
inactive: [1] 96% | [2] 101% | [3] 101% | [4] 106% | [5] 107% | [6] 109% | [7] 106% | [8] 110% | [9] 108% | [10] 111% | [11] 101% | [12] 102% | [13] 104% | [14] 102% | [15] 79.9% | [16] 98.5% | [17] 106% | [18] 102%

CN1CCN(Cc2ccc(NC(=O)c3cccc(C#Cc4c(N)ncc5ccc(F)cc45)c3)cc2C(F)(F)F)CC1
inactive: [11] 14.8% | [12] 28.5%
active: [1] -24.6% | [2] -33.6% | [3] -51.5% | [4] -57.7% | [5] -47.6% | [6] 6.69% | [7] -42.4% | [8] -57.4% | [9] -37.9% | [10] -44.7% | [13] -95.9% | [14] -91.6% | [15] -80.9% | [16] -93.1% | [17] -86.8% | [18] -82.1%

OCCN1CCN(c2cc(-c3cccc(OC(F)(F)F)c3)nc3ccc(N4CCCC4)cc23)CC1
active: [1] 3.39% | [14] 2.96%
inactive: [2] 43.1% | [3] 54.3% | [4] 69.4% | [5] 54.9% | [6] 74.5% | [7] 36.9% | [8] 46.7% | [9] 53.9% | [10] 48.5% | [11] 32.2% | [12] 80.5% | [13] 29.7% | [15] 17.5% | [16] 15.6% | [17] 22.9% | [18] 23.4%
